Measured values from PubChem BioAssay AID1159580 (chemical genetic matrix, 2015).
Out of some 5,500 compounds screened, about 2,000 (36%) were called active. Inconclusive results (about 18%) are left out. The list shows a part of the results. Unmarked numbers belong to inactive results. Cut-off read from the data, not from the text of the source: active = normalized growth mostly below about 0.91 (no sharp cut-off); inconclusive = no clear call, values can overlap the other calls; inactive = mostly above about 0.92.

Assay: chemical genetic growth profiling, strain panel (AID 1159580);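 note: tested at 20 µM; growth read once vehicle control cultures reached saturation at 30 °C; 1 = growth at the plate median or of vehicle wells; lower values mean less growth of the strain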
Conditions: S. cerevisiae deletion strains, growth OD

For `COc1cccc2c1C(=O)c1c(O)c3c(c(O)c1C2=O)C[C@@](O)(C(C)=O)C[C@@H]3O[C@H]1C[C@H](N)[C@H](O)[C@H](C)O1`, the normalized growth (locus YAL021C, strain ccr4, hits give low values) was 0.872 (active), the normalized growth (locus YAL026C, strain drs2, hits give low values) was 0.959 and the normalized growth (locus YAL030W, strain snc1, hits give low values) was 0.946. For the same molecule, the normalized growth (locus YBL061C, strain skt5, hits give low values) was 0.953, the normalized growth (locus YBR009C, strain hhf1, hits give low values) was 0.894 (active) and the normalized growth (locus YBR023C, strain chs3, hits give low values) was 0.953. It also gave a normalized growth (locus YBR231C, strain swc5, hits give low values) of 0.913, a normalized growth (locus YBR279W, strain paf1, hits give low values) of 0.968 and a normalized growth (locus YCL011C, strain gbp2, hits give low values) of 0.969. For the same molecule, the normalized growth (locus YCL016C, strain dcc1, hits give low values) was 1, the normalized growth (locus YCL069W, strain vba3, hits give low values) was 0.966 and the normalized growth (locus YCR088W, strain abp1, hits give low values) was 0.981. For the same molecule, the normalized growth (locus YDL005C, strain med2, hits give low values) was 0.962, the normalized growth (locus YDL040C, strain nat1, hits give low values) was 0.941 and the normalized growth (locus YDR001C, strain nth1, hits give low values) was 0.958. For the same molecule, the normalized growth (locus YDR069C, strain doa4, hits give low values) was 0.922, the normalized growth (locus YDR137W, strain rgp1, hits give low values) was 0.956 and the normalized growth (locus YDR159W, strain sac3, hits give low values) was 0.836 (active). For the same molecule, the normalized growth (locus YDR195W, strain ref2) was 0.983, the normalized growth (locus YDR297W, strain sur2, hits give low values) was 0.967 and the normalized growth (locus YDR334W, strain swr1, hits give low values) was 0.903. It also gave a normalized growth (locus YDR335W, strain msn5, hits give low values) of 0.987, a normalized growth (locus YDR392W, strain spt3, hits give low values) of 0.976 and a normalized growth (locus YEL003W, strain gim4, hits give low values) of 0.989. The normalized growth (locus YEL037C, strain rad23, hits give low values) was 0.974, the normalized growth (locus YEL061C, strain CIN8 (second series), hits give low values) was 0.951 and the normalized growth (locus YER015W, strain faa2, hits give low values) was 0.914 (active). For the same molecule, the normalized growth (locus YER016W, strain bim1, hits give low values) was 0.993, the normalized growth (locus YER111C, strain swi4, hits give low values) was 0.991 and the normalized growth (locus YER155C, strain BEM2 (second series), hits give low values) was 0.802 (active). The normalized growth (locus YFR010W, strain ubp6, hits give low values) was 0.91, the normalized growth (locus YGL167C, strain pmr1, hits give low values) was 0.986 and the normalized growth (locus YGL173C, strain kem1, hits give low values) was 0.97. The normalized growth (locus YGL227W, strain vid30, hits give low values) was 0.941, the normalized growth (locus YGL240W, strain doc1, hits give low values) was 0.621 (active) and the normalized growth (locus YGL253W, strain hxk2, hits give low values) was 0.907 (active). It also gave a normalized growth (locus YHR013C, strain ard1, hits give low values) of 0.933, a normalized growth (locus YHR027C, strain rpn1, hits give low values) of 0.94 and a normalized growth (locus YHR030C, strain SLT2, hits give low values) of 0.994. It also gave a normalized growth (locus YHR079C, strain IRE1, hits give low values) of 0.989, a normalized growth (locus YHR142W, strain chs7, hits give low values) of 0.956 and a normalized growth (locus YJL092W, strain hpr5, hits give low values) of 0.975. For the same molecule, the normalized growth (locus YJL095W, strain BCK1 (second series), hits give low values) was 0.977, the normalized growth (locus YJL095W, strain BCK1, hits give low values) was 1.01 and the normalized growth (locus YJL115W, strain asf1, hits give low values) was 0.885 (active). The normalized growth (locus YJL129C, strain trk1, hits give low values) was 0.53 (active), the normalized growth (locus YJL154C, strain vps35, hits give low values) was 0.957 and the normalized growth (locus YJL164C, strain tpk1, hits give low values) was 0.97. The normalized growth (locus YJL166W, strain qcr8, hits give low values) was 0.827 (active), the normalized growth (locus YJR066W, strain TOR1, hits give low values) was 0.954 and the normalized growth (locus YKL160W, strain elf1, hits give low values) was 0.963. The normalized growth (locus YKR026C, strain gcn3, hits give low values) was 0.971, the normalized growth (locus YKR091W, strain srl3, hits give low values) was 0.971 and the normalized growth (locus YLL001W, strain dnm1, hits give low values) was 0.981. For the same molecule, the normalized growth (locus YLL026W, hits give low values) was 0.986, the normalized growth (locus YLL041C, strain sdh2, hits give low values) was 0.971 and the normalized growth (locus YLR027C, strain aat2, hits give low values) was 0.976. It also gave a normalized growth (locus YLR113W, strain HOG1, hits give low values) of 1.01, a normalized growth (locus YLR221C, strain rsa3, hits give low values) of 0.977 and a normalized growth (locus YLR258W, strain gsy2, hits give low values) of 0.991. The normalized growth (locus YLR262C, strain YPT6 (second series), hits give low values) was 0.919, the normalized growth (locus YLR320W, strain mms22, hits give low values) was 0.727 (active) and the normalized growth (locus YLR342W, strain FKS1, hits give low values) was 0.967. The normalized growth (locus YLR357W, strain rsc2, hits give low values) was 0.917, the normalized growth (locus YLR370C, strain arc18, hits give low values) was 0.97 and the normalized growth (locus YLR384C, strain iki3, hits give low values) was 0.966. It also gave a normalized growth (locus YML120C, strain ndi1, hits give low values) of 0.959, a normalized growth (locus YMR058W, strain fet3, hits give low values) of 0.922 and a normalized growth (locus YMR125W, strain sto1, hits give low values) of 0.966. For the same molecule, the normalized growth (locus YMR129W, hits give low values) was 0.978, the normalized growth (locus YMR205C, strain PFK2, hits give low values) was 0.873 (active) and the normalized growth (locus YMR231W, strain pep5, hits give low values) was 0.968. For the same molecule, the normalized growth (locus YNL071W, strain lat1, hits give low values) was 0.848 (active), the normalized growth (locus YNL183C, strain NPR1, hits give low values) was 0.971 and the normalized growth (locus YNL209W, strain ssb2, hits give low values) was 0.945. For the same molecule, the normalized growth (locus YNL248C, strain rpa49, hits give low values) was 0.706 (active), the normalized growth (locus YNL322C, strain KRE1 (second series), hits give low values) was 0.975 and the normalized growth (locus YNR049C, strain mso1, hits give low values) was 0.965. For the same molecule, the normalized growth (locus YOR001W, strain rrp6, hits give low values) was 0.96, the normalized growth (locus YOR070C, strain gyp1, hits give low values) was 0.977 and the normalized growth (locus YOR080W, strain dia2, hits give low values) was 0.951. For the same molecule, the normalized growth (locus YOR083W, strain WHI5, hits give low values) was 0.972, the normalized growth (locus YOR106W, strain vam3, hits give low values) was 0.911 and the normalized growth (locus YOR231W, strain MKK1, hits give low values) was 1.01. It also gave a normalized growth (locus YOR265W, strain rbl2, hits give low values) of 0.949, a normalized growth (locus YOR270C, strain vph1, hits give low values) of 0.919 and a normalized growth (locus YOR290C, strain snf2, hits give low values) of 0.995. The normalized growth (locus YPL051W, strain arl3, hits give low values) was 0.958, the normalized growth (locus YPL078C, strain atp4, hits give low values) was 0.891 (active) and the normalized growth (locus YPL106C, strain sse1, hits give low values) was 1.1. For the same molecule, the normalized growth (locus YPL240C, strain hsp82, hits give low values) was 0.98 and the normalized growth (locus YPL256C, strain CLN2, hits give low values) was 0.987.
